Sampled rows, rich in hits. Any-hit rate of the full collection: about 0.45%.
QS inhibitor: inhibitors of bacterial quorum sensing in S. aureus; S. aureus RN6390 RNAIII-GFP reporter, AIP-induced, flow cytometry 3 h; inhibition, % at 2 µM; 24,000 tested, 0.3% active; AID 527;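 active = share of bacteria positive for the green fluorescent reporter and its mean brightness both inhibited by 50% or more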
26S disassembly: blocks ATP-dependent breakdown of the yeast 26S proteasome. 24,000 tested, 0.2% active. inhibition of disassembly, % (no concentration beside the values). anti-FLAG beads, GFP-proteasome disassembly, flow cytometry. AID 751;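 active = inhibition of disassembly above about 33%, limit read from the data; inconclusive = likely self-fluorescent, control bead median signal at least 40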;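 note: higher percent means more bead fluorescence retained so stronger block of disassembly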
Large screens that a line does not name were inactive; ! = not confirmed by another sample.

Nc1nc(C2CC2)c(Sc2sc(N)nc2C2CC2)s1	none
CCOc1ccc(NC(=O)C2CCCN(S(=O)(=O)c3c(C)n[nH]c3C)C2)cc1 (stereo unspecified)	none
Cc1nc2c(ccc3nc(NC(=O)c4ccc5c(c4)OCCO5)sc32)s1	QS inhibitor 57
COc1ccccc1CNC(=O)CS(=O)Cc1nc(-c2ccccc2C)oc1C (stereo unspecified)	26S disassembly 165
CCOc1ccc(NC(=O)C2CCCN(S(=O)(=O)c3c(C)nn(C)c3C)C2)cc1 (stereo unspecified)	QS inhibitor 96, 26S disassembly inconclusive
O=C(O)CCc1cc(I)c(Oc2ccc(O)c(I)c2)c(I)c1	QS inhibitor 88
O=C(Nc1ccccc1C(F)(F)F)N1CCN(c2ccc3nnc(-c4ccc(F)cc4)n3n2)CC1	none
Cc1ccc(NC(=O)c2cc(C)on2)cc1	QS inhibitor 76
COc1ccc(N2C(=O)C3CCCN3C2c2ccc(Cl)cc2)cc1 (stereo unspecified)	none
COCCn1c(CN2CCN(c3ccccc3F)CC2)nc2c1c(=O)n(C)c(=O)n2C	none
COC(=O)c1ccccc1NC(=O)CN1C(=O)C2CCCN2c2ncc(Cl)cc21 (stereo unspecified)	26S disassembly 49
CCNC(=O)c1cc2c(=O)n3cccc(C)c3nc2n1C	none
CCc1ccccc1NC(=O)CN1C(=O)C2CCCN2c2ncc(Cl)cc21 (stereo unspecified)	none
Cc1ccc(N(CC(=O)Nc2cccc(C)c2)S(=O)(=O)c2cccc3nonc23)cc1	none
Cc1cc(C)c2cc(CN(CCN3CCCC3)C(=O)Nc3ccc(F)cc3)c(=O)[nH]c2c1	none (no result: 26S disassembly)
Cc1ccc(C2N(c3ccc(F)cc3)C(=O)C3CCCN32)cc1 (stereo unspecified)	none
O=C(CSc1ncnc2sc3c(c12)CCCCC3)NCc1ccco1	none
CCOC(=O)C1CCN(C(=O)C2CCN(S(=O)(=O)c3cccc4cccnc34)CC2)CC1	none
CCOC(=O)N1CCN(C(=O)c2ccc3c(=O)n(Cc4ccccc4)c(=S)[nH]c3c2)CC1	none
CC(=O)Oc1cccc(/C=c2\sc3nc(-c4ccco4)nn3c2=O)c1	none
N[C@@H](Cc1cc(I)c(Oc2ccc(O)c(I)c2)c(I)c1)C(=O)O	none
CCc1ccc(NC(=O)c2cc(C)on2)cc1	none
CCc1ccc(Nc2cc(=O)n(C3CCCCC3)c(=O)[nH]2)cc1	none
CCCn1c(=S)[nH]c2cc(C(=O)N3CCN(c4ccccc4OC)CC3)ccc2c1=O	QS inhibitor 66
COc1ccc(OC)c(C2N(c3ccc(Cl)cc3)C(=O)C3CCCN32)c1 (stereo unspecified)	26S disassembly 85
COc1cc(CNc2ccc(N3CCOCC3)c(C(=O)O)c2)ccc1OCC(N)=O	none
O=C(NC1CCCCC1)C(c1cc2c(cc1[N+](=O)[O-])OCO2)N1CCCCC1 (stereo unspecified)	none (no result: 26S disassembly)
COc1ccc(NC(C)=O)cc1NC(=O)CN1CCN(CC(=O)Nc2ccc(Cl)cc2)CC1	none
NC(=O)C1(N2CCCCC2)CCN(Cc2ccccc2Cl)CC1	none
Fc1ccc(-c2nnc3ccc(N4CCc5ccccc5C4)nn23)cc1	QS inhibitor 69
O=c1cc(Nc2ccc3c(c2)OCCO3)[nH]c(=O)n1C1CCCCC1	26S disassembly 108
CCCn1c(=NC(C)=O)c(C#N)cc2c(=O)n3cccc(C)c3nc21	26S disassembly 67
Cc1ccc2nc(NC(=O)C3CCCN(S(=O)(=O)c4cccc5nsnc45)C3)sc2c1 (stereo unspecified)	26S disassembly 151
O=C(NCC1CCCO1)C(=O)NCC(c1ccco1)N1CCN(c2ccccc2)CC1 (stereo unspecified)	none (no result: 26S disassembly)
CCOC(=O)c1c(C)nn(Cc2cccc(Cl)c2)c1N	none
CSc1nc2ccc3nc(NC(=O)c4cccs4)sc3c2s1	none
O=C(CCCN1C(=O)c2cccnc2C1=O)N1CC(=O)N(CCc2ccccc2)C(=O)C1	none
CCOC(=O)c1c(COc2ccccc2)oc2ccc(O)cc12	none (no result: 26S disassembly)
N#Cc1cnc(SCCc2ccccc2)nc1N	26S disassembly 88
O=C(Nc1nc2c(s1)CCc1ccccc1-2)c1cccs1	QS inhibitor 79
CC1CCC(NC(=O)CN2C(=O)C3CCCN3c3ncc(Cl)cc32)CC1 (stereo unspecified)	none
CC(=O)CC(=O)Nc1ccccc1NC(C)=O	none
Cc1cc(NC(=O)CC(C)(C)C)nc2c1c(=O)oc1ccccc12	QS inhibitor 72!
CC(=O)N1C(=O)C(=C2C=C(C)OC(C)=C2)c2ccccc21	26S disassembly 85
CCc1ccc2[nH]c(=O)c(CN(CCCN3CCOCC3)C(=O)Nc3ccc(Cl)cc3)cc2c1	QS inhibitor 94 (no result: 26S disassembly)
Cc1ccc2nc(NC(=O)C3CCN(S(=O)(=O)c4cccc5nsnc45)CC3)sc2c1	none
CCCOc1ccc(/C=c2\sc3nc(-c4ccco4)nn3c2=O)cc1OCC	26S disassembly 125
Cc1noc(/C=C/c2ccco2)c1S(=O)(=O)N1CCC(C(=O)NCc2ccco2)CC1	none
CC1Cc2ccccc2N1C(=O)Cn1c(=O)oc2cc(S(=O)(=O)N3CCCCC3)ccc21 (stereo unspecified)	none
O=C(O)c1cccnc1SCc1ccccc1	none
CCOc1ccc(N(CC(=O)NC(C)CC)S(=O)(=O)c2c(C)noc2C)cc1 (stereo unspecified)	none
O=C(CSc1nnc2c(n1)[nH]c1ccccc12)Nc1ccc2c(c1)OCO2	none (no result: 26S disassembly)
O=C1CC(SC(=Nc2ccccc2)Nc2ccccc2)C(=O)N1c1cccc2ccccc12 (stereo unspecified)	none (no result: 26S disassembly)
O=C(Nc1ccccc1)N(CCCN1CCOCC1)Cc1cc2cc3c(cc2[nH]c1=O)OCCO3	none
c1csc(CCNc2ncnc3sc4c(c23)CCC4)c1	QS inhibitor 67
O=C(CN1C(=O)C2CCCN2c2ncc(Cl)cc21)NCc1ccc2c(c1)OCO2 (stereo unspecified)	26S disassembly 55
CC1=C(C(=O)NCc2ccccn2)C2(CCC(C)CC2)OC1=O (stereo unspecified)	none
COc1ccc(CNC(=O)CS(=O)Cc2nc(-c3ccccc3C)oc2C)cc1 (stereo unspecified)	none
Cc1noc(/C=C/c2ccco2)c1S(=O)(=O)N1CCC(C(=O)N2CCc3ccccc3C2)CC1	26S disassembly 42
CCc1oc2ccccc2c1C(=O)c1cc(Br)c(O)c(Br)c1	QS inhibitor 52
CCc1ccc2[nH]c(=O)c(CN(CCCN3CCOCC3)C(=O)Nc3cccc(Cl)c3)cc2c1	QS inhibitor 60 (no result: 26S disassembly)
CC1=CC(=C2C(=O)c3ccccc3C2=O)C=C(C)O1	none
Cc1cccc(C2N(c3ccc(F)cc3)C(=O)C3CCCN32)c1 (stereo unspecified)	26S disassembly 61
Cc1ccc(C)c2[nH]c(=O)c(CN(CCN3CCCC3)C(=O)Nc3cccc(Cl)c3)cc12	QS inhibitor 84, 26S disassembly inconclusive
CCCCn1c2c(c3ccccc31)CCc1nonc1-2	none
CCCC(=O)Nc1cc(C)c2c(=O)oc3ccccc3c2n1	none
CCCCNC(=O)Nc1ccnn1C1CCCCC1	none
Cc1ccc(NC(=O)CCn2cccc2)cc1Cl	none
Cc1ccc2c(c1)N(CCCC(=O)NCCCN1CCCC1=O)C(=O)CO2	none
Cc1nc2ccc3nc(NC(=O)c4ccc5c(c4)OCCO5)sc3c2s1	none
N#Cc1cnc(SCC(=O)c2ccccc2)nc1N	none
CCCOc1ccc2oc(=O)c3c(c2c1)CCCN3C(=O)CN(C)Cc1ccccc1	none
Cc1ccc2[nH]c(=O)c(CN(CCN3CCOCC3)C(=O)Nc3ccc(F)cc3)cc2c1	none (no result: 26S disassembly)
O=C(NCc1cccnc1)C(=O)NCC(c1ccco1)N1CCN(c2ccc(F)cc2)CC1 (stereo unspecified)	none (no result: 26S disassembly)
